# Results from the supplement of paper PMC10849652.
# Of roughly 7,900 targets only a part is listed; those with a hit were picked by preference. About 0.6% of all pairs of compound and target were hits. Unmarked numbers belong to inactive results.
# Tests used:
# Test in all cases: log2 fold change, soluble protein after heating vs DMSO (PISA); higher = thermal stabilisation; K562 cells, 10 uM, 30 min; active = over 0.2 and 3.5 SD of the protein, either way, in both replicates (recomputed)
# [1] = compound: CCn1c(C(=O)N(C2CC2)C2CC2)cc2c3c(ncn3C)c(Nc3cc(C)n(C)n3)nc21
# In short: (§1)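 K562 cells (2×10^6 cells/mL) were treated with 10 μM compound for 30 min, and aliquots were heated for 3 min over 48°C-58°C. Pooled aliquots were extracted in PBS with 0.5% NP-40 at 4°C, and the supernatant after 21,000xg for 90 min was measured by TMTpro 16plex LC-MS/MS with channel sums equalised. Reported thermal stability, relative to control samples and from duplicates, is a log2 fold change.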
# [2] = compound: CN(C)CC(=O)Nc1ccc2[nH]c(=O)c3ccccc3c2c1
# In short: as §1
# [3] = compound: CN(CCOC1=CC=C(C=C1)C[C@H]2C(=O)NC(=O)S2)C3=CC=CC=N3 (racemic) [rosiglitazone]
# In short: as §1
# [4] = compound: CN1CCN(c2nc(C3=C(c4c[nH]c5ccccc45)C(=O)NC3=O)c3ccccc3n2)CC1 [sotrastaurin]
# In short: as §1
# [5] = compound: CNC(=O)C1=CC=CC=C1NC2=NC(=NC=C2Cl)NC3=C(C=C(C=C3)N4CCOCC4)OC
# In short: as §1
# [6] = compound: CNC(=O)c1ccc(Nc2ncc(C(F)(F)F)c(NCc3nccnc3N(C)S(C)(=O)=O)n2)cc1 [defactinib]
# In short: as §1
# [7] = compound: COC(=O)[C@H](CCSC)NC(=O)C1=C(C=C(C=C1)NC[C@H](CS)N)C2=CC=CC=C2
# In short: as §1
# [8] = compound: CC[C@@H]1C(=O)N(C)c2cnc(Nc3ccc(C(=O)N[C@H]4CC[C@H](N5CCN(CC6CC6)CC5)CC4)cc3OC)nc2N1C(C)C [volasertib]
# In short: as §1
# [9] = compound: CC[C@H](C)N1C=C(C2=C(C=C(C=C21)C3=CN=C(C=C3)N4CCNCC4)C(=O)NCC5=C(C=C(NC5=O)C)C)C
# In short: as §1
# [10] = compound: CC[C@H](C)[C@@H](C(=O)N[C@@H]([C@@H](C)O)C(=O)N[C@@H](CC(C)C)C(=O)[C@]1(CO1)C)NC(=O)[C@H]([C@@H](C)CC)N(C)C(=O)C [epoxomicin]
# In short: as §1
# [11] = compound: CCn1cc(-c2ccnc3[nH]c(-c4cccc(CN(C)C)c4)cc23)c(-c2ccc(NC(=O)N(C)C)cc2)n1
# In short: as §1
# [12] = compound: CN1CCC(CNc2ccc3ncc(-c4cccc(OC(F)(F)F)c4)n3n2)CC1
# In short: as §1
# [13] = compound: CN1CC[C@H](c2c(O)cc(O)c3c(=O)cc(-c4ccccc4Cl)oc23)[C@H](O)C1 [alvocidib]
# In short: as §1
# [14] = compound: CN1CCc2c(c3ccccc3n2Cc2ccc(C(=O)NO)cc2)C1 [Tubastatin A]
# In short: as §1
# [15] = compound: CC[C@@H]1C(=O)N(C)c2cnc(Nc3ccc(C(=O)NC4CCN(C)CC4)cc3OC)nc2N1C1CCCC1
# In short: as §1
# [16] = compound: CNCc1ccc(-c2[nH]c3cc(F)cc4c3c2CCNC4=O)cc1 [rucaparib]
# In short: as §1
# [17] = compound: COC(=O)N[C@@H](C)CNc1nccc(-c2cn(C(C)C)nc2-c2cc(Cl)cc(NS(C)(=O)=O)c2F)n1 [encorafenib]
# In short: as §1
# [18] = compound: CN1C2=C(C3=C1C(=O)N(N=C3)CC4=CC(=CC=C4)N)SC(=C2)S(=O)C
# In short: as §1
# [19] = compound: CN1CCN(CCOc2cc(OC3CCOCC3)c3c(Nc4c(Cl)ccc5c4OCO5)ncnc3c2)CC1 [saracatinib]
# In short: as §1
# [20] = compound: CNc1nc(-c2ccc3c(N)n[nH]c3c2)cc(N2C[C@@H](C(=O)NC3CCCCC3)CC[C@H]2C)n1
# In short: as §1
# Chain of UniProt Q9HCD5 (Q9HCD5 whole entry, looked up): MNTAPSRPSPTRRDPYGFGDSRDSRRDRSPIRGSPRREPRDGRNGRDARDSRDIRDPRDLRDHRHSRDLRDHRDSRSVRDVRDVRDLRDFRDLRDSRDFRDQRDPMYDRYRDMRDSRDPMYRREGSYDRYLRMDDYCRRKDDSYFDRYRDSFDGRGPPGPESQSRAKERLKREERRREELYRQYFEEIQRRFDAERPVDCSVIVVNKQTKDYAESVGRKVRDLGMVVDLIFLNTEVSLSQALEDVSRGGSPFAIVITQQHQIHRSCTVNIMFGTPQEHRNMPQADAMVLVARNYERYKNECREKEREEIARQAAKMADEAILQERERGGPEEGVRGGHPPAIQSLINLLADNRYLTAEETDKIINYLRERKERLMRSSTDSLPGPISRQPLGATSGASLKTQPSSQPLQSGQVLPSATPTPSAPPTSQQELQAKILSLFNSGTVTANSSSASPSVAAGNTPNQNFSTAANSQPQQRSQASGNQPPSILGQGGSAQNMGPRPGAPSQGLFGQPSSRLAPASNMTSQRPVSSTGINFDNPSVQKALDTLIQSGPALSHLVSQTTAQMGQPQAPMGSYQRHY
# Chain of UniProt Q70IA6 (Q70IA6 whole entry, looked up): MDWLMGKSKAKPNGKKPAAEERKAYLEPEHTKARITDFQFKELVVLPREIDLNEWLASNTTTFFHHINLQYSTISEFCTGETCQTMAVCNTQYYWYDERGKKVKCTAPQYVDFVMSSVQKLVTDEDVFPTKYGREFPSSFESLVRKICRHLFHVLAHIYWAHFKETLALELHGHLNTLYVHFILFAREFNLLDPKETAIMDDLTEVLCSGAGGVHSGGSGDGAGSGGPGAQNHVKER
# Chain of UniProt Q4G0T1 (Q4G0T1 whole entry, looked up): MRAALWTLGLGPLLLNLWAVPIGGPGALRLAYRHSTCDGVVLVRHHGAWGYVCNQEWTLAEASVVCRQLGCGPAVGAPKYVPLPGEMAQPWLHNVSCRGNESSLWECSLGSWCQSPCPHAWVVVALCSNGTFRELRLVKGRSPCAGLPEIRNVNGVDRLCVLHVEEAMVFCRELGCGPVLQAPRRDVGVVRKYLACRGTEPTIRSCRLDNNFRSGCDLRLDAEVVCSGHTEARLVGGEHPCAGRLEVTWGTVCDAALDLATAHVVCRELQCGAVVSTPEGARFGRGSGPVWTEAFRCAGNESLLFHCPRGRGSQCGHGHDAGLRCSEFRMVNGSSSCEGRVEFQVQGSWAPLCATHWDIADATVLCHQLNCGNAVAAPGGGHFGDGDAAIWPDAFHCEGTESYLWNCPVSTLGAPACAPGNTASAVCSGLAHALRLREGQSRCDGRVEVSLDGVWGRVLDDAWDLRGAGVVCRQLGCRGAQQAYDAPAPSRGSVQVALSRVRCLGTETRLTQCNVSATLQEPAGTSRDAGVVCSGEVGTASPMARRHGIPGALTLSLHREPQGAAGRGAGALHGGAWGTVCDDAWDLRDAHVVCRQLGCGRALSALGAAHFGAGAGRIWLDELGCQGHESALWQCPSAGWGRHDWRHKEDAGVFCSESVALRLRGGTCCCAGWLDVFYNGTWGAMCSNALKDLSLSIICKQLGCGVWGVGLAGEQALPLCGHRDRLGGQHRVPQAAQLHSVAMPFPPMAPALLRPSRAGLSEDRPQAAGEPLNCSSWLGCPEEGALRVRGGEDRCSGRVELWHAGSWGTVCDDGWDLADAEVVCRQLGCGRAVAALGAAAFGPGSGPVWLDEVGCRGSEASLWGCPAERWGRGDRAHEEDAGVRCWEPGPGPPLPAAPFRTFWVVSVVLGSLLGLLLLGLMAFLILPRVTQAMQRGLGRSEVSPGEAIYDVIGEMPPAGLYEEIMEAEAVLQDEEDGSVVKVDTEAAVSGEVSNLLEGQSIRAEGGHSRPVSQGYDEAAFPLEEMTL
# Chain of UniProt Q6N063 (Q6N063 whole entry, looked up): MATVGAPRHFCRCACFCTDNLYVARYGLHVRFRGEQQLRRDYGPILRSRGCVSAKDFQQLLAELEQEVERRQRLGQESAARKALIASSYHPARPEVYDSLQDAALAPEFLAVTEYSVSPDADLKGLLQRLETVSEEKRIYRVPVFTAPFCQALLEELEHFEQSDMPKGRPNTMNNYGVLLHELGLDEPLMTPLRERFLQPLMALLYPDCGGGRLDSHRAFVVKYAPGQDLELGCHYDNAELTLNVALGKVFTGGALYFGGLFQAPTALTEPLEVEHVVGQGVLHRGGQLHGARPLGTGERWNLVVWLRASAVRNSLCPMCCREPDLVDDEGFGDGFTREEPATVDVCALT
# Chain of UniProt Q96H55 (Q96H55 whole entry, looked up): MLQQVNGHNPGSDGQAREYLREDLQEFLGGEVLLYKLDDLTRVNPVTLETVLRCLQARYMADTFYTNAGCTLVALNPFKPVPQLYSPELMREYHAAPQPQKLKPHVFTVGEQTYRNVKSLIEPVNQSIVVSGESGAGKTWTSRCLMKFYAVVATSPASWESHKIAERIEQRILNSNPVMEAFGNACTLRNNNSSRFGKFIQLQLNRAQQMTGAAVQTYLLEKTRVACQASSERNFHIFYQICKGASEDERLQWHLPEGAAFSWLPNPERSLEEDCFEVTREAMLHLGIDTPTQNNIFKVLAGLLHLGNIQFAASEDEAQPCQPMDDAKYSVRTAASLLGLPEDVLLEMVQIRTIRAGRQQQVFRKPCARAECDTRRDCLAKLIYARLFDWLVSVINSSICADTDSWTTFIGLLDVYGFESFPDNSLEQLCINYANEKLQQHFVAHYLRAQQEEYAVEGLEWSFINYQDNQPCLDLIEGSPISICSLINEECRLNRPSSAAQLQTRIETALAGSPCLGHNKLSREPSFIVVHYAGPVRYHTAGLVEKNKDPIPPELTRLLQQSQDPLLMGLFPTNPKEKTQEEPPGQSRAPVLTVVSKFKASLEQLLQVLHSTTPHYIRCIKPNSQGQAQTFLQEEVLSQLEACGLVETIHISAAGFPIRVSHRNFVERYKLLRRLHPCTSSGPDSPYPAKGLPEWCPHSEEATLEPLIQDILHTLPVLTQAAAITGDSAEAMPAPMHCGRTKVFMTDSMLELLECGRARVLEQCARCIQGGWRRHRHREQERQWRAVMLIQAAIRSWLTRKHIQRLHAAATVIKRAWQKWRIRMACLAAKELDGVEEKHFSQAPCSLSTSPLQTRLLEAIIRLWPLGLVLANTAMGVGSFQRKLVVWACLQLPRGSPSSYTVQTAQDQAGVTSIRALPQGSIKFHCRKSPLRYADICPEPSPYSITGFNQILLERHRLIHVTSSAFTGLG
# Chain of UniProt P0C024 (P0C024 whole entry, looked up): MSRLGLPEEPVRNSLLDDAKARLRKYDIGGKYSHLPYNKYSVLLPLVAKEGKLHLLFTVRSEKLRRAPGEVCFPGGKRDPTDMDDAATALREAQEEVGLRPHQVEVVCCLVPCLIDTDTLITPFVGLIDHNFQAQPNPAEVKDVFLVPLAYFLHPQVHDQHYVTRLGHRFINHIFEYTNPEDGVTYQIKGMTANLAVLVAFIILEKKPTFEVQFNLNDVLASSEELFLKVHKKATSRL
# Chain of UniProt P30414 (P30414 whole entry, looked up): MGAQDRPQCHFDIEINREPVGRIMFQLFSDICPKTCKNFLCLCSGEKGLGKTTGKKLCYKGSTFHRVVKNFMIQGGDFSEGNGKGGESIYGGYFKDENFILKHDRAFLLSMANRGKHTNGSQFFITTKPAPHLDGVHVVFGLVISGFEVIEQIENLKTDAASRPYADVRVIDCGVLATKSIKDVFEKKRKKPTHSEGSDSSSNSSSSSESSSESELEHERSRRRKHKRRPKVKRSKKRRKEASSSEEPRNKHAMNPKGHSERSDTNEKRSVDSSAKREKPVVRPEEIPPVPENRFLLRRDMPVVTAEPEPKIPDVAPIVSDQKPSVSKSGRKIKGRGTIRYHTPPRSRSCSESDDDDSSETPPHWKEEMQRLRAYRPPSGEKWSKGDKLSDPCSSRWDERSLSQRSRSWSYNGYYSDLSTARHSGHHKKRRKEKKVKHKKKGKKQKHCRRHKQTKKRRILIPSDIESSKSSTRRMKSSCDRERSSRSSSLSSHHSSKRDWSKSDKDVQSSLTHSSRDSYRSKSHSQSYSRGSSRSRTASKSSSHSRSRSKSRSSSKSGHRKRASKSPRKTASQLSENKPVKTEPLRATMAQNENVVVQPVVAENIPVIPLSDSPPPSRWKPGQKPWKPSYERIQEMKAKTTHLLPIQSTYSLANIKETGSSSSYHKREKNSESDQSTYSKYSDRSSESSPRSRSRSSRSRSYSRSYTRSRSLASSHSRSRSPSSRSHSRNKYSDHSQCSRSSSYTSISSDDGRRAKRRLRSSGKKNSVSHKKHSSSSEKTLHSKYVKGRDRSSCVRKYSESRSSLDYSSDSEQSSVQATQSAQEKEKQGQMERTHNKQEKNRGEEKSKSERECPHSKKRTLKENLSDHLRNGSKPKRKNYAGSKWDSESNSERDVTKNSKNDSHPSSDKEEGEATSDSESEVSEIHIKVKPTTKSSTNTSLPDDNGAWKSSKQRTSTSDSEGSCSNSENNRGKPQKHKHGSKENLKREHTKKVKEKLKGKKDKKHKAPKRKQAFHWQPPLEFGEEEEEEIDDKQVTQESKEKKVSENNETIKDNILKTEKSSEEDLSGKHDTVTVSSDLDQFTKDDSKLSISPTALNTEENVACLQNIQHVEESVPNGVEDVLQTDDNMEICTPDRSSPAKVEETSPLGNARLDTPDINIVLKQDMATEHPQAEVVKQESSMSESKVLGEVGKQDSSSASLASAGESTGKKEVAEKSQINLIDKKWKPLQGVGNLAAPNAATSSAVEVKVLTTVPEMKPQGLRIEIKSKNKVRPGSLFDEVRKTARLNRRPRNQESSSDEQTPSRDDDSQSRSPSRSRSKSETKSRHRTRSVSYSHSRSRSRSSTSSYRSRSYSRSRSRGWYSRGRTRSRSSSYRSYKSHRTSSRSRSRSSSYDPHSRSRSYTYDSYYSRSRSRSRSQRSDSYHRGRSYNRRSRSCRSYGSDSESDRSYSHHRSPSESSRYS
Target,log2 fold change [1],log2 fold change [2],log2 fold change [3],log2 fold change [4],log2 fold change [5],log2 fold change [6],log2 fold change [7],log2 fold change [8],log2 fold change [9],log2 fold change [10],log2 fold change [11],log2 fold change [12],log2 fold change [13],log2 fold change [14],log2 fold change [15],log2 fold change [16],log2 fold change [17],log2 fold change [18],log2 fold change [19],log2 fold change [20]
NDUFA7 (UniProt M0R0N0),-0.017,-0.092,0.081,0.201,-0.195,0.076,0.093,–,–,–,–,–,–,–,–,–,–,–,–,–
MOB2 isoform 3 (UniProt Q70IA6),-0.036,–,-0.004,–,-0.123,–,–,-0.231,0.207,-0.193,-0.029,-0.103,-0.017,-0.073,–,–,–,–,–,–
NKTR (UniProt P30414),-0.102,–,0.39,–,0.939 (active),–,–,-0.152,–,–,–,–,–,–,–,–,–,–,–,–
MYSM1 (UniProt Q5VVJ2),–,–,0.157,-0.294,–,–,–,–,–,–,–,–,–,–,-0.17,0.003,0.13,–,–,–
NDFIP1 (UniProt Q9BT67),0.056,0.152,0.108,-0.028,0.124,0.015,-0.115,–,-0.2,0.102,0.224,-0.062,-0.088,0.056,0.211,0.286,-0.001,0.175,-0.274,-0.187
OSBPL2 (UniProt Q9H1P3),–,–,–,–,–,–,–,0.025,–,–,–,–,-0.197,–,–,–,–,–,–,–
"NA, A0A494C071",–,-0.122,0.125,–,–,0.044,0.124,–,0.38,-0.11,0.189,-1.73 (active),0.062,-0.197,-1.54 (active),-0.359,0.027,-0.028,0.033,-0.062
NA isoform 3 (UniProt Q4G0T1),0.004,-0.019,0.008,0.035,0.007,0.034,-0.001,-0.051,0.026,–,–,–,0.039,0.04,–,–,–,-0.008,-0.011,-0.053
NA (UniProt J3KR12),–,–,0.148,–,–,–,–,–,-0.021,0.079,–,–,–,–,–,–,–,–,–,–
OGFOD2 (UniProt Q6N063),-0.033,0.035,-0.027,–,0.094,-0.076,0.032,–,-0.019,0.08,-0.372 (active),-0.112,-0.035,-0.08,-0.007,-0.029,0.133,0.147,0.095,0.009
MYH16 (UniProt Q9H6N6),0.029,0.011,0.065,-0.224,-0.075,0.013,-0.171,0.077,0.156,–,-0.067,0.26,0.138,-0.069,–,–,–,–,–,–
NCOA5 (UniProt Q9HCD5),0.026,–,–,0.188,-0.081,–,–,0.072,-0.019,–,0.038,0.036,–,–,–,–,–,0.187,0.002,-0.04
NUDT7 (UniProt P0C024),0.058,–,0.038,0.035,0.052,–,–,–,0.187,-0.067,-0.055,0.322,–,-0.045,–,–,–,–,–,–
NELFCD (UniProt Q8IXH7),-0.044,0.298,0.015,–,0.024,-0.228,-0.085,-0.562 (active),0.244,-0.052,-0.113,0.226,-0.378,–,–,–,–,-0.05,-0.114,-0.002
MYO19 (UniProt Q96H55),-0.138,-0.081,0.121,–,-0.046,0.093,0.103,0.007,0.011,0.097,-0.215,0.404,0.001,–,–,–,–,0.076,-0.066,0.09
"NA, A0A1W2PSA9",–,–,–,–,–,–,–,–,–,–,0.08,0.057,0.168,-0.17,–,–,–,0.279,-0.046,-0.107
PAFAH2 (UniProt Q99487),-0.328,0.005,0.082,-0.074,-0.179,-0.093,-0.067,-0.058,–,–,–,–,-0.112,-0.196,–,–,–,-0.059,0.023,-0.133
MTFR1L (UniProt Q9H019),-0.145,0.08,-0.019,-0.037,-0.024,-0.085,-0.14,-0.586 (active),0.036,0.023,-0.186,-0.296,-0.106,0.052,–,–,–,0.013,0.052,-0.054
